Bioassay records from PubChem BioAssay.
15-hLO inh: blocks human 15-lipoxygenase activity. purified 15hLO-1, xylenol orange hydroperoxide absorbance. Potency, µM (titrated, usually from 57.1 µM), without a hit: at the top dose activity change, negative = inhibition, hits mostly inhibitors. 74,000 compounds, 1.4% hits; note: nearly all actives have a fitted effect of over 55% in size
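Purified human 15hLO-1 (40 nM final) in 25 mM Hepes pH 7.5, 0.01% Triton X-100 was preincubated with compound 15 min at room temperature, then reacted 6 min with 50 uM arachidonic acid; hydroperoxide detected by Fe-XO, 573/405 nm absorbance ratio.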
Tau filament bind: binds recombinant human tau filaments; P10636; 71,000 compounds, 2% hits; recombinant tau filaments, thioflavin S fluorescence, 15 h; filaments grown with octadecylsulfate alongside compound; Potency, µM (series often up to 57.1 µM), for inactives: at the highest dose activity change, negative = inhibition;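 note: actives lower thioflavin S fluorescence by blocking filaments or displacing dye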
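ThS-based fibril read: tau 1 uM final, inducer ODS 30 uM final, 37 C for 15 h, ex 450/em 510 nm.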
ERK AVP inh: blocks ERK signaling stimulated by vasopressin | Potency, µM (titrated, usually from 57.5 µM), inactives show at the top dose activity, negative = inhibition, hits mostly inhibitors | 72,000 compounds, 0.99% hits | HEK293-V1b, vasopressin-stimulated pERK AlphaScreen | AID 995; note: nearly all actives have a fitted effect of over 55% in size
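HEK293 cells stably expressing V1b receptor, seeded overnight in 1% FBS, were treated with compounds for 30 min at 37C, then stimulated 5 min with 25 nM vasopressin; phospho-ERK read by AlphaScreen SureFire after lysis.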
FLuc inh: inhibitors of firefly luciferase. purified firefly luciferase, luminescence, 8 min. 72,000 compounds, 2.2% hits. Potency, µM (top dose mostly 57.1 µM), for the others: top-dose activity change, negative = inhibition, hits mostly inhibitors. P08659. AID 411; note: nearly all actives have a fitted effect of over 40% in size
Target sequence (P08659 whole entry, looked up): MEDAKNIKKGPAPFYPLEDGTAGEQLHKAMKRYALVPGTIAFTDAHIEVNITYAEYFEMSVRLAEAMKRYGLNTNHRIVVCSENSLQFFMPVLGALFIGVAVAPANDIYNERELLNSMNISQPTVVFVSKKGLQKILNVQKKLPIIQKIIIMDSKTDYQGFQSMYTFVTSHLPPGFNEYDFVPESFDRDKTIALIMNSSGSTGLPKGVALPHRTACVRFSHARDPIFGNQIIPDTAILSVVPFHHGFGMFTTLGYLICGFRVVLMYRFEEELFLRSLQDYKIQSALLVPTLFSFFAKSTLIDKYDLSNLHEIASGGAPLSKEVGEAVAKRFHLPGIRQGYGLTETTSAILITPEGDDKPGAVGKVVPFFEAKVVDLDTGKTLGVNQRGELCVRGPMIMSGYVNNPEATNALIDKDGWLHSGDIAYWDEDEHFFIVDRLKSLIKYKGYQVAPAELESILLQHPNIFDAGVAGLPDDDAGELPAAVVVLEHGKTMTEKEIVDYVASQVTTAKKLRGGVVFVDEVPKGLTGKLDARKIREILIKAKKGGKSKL
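Luminescence read-out after 8 min at room temperature; enzyme reaction used luciferin plus 10 uM ATP (linear range) in imidazole buffer pH 7.2 with KCl, MgCl2, Tween 20 and BSA. Each sample was run as a titration.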
PK Bst: alters activity of Bacillus stearothermophilus pyruvate kinase; purified pyruvate kinase, luminescence ATP production; ribose 5-phosphate activator present at AC10; Potency, µM; 51,000 compounds, 1.2% hits; in the data active = potency below about 11 µM; inconclusive = mostly about 12 µM to 25 µM;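 the screen sought inhibitors and activators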;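 note: scaled between full activation by ribose 5 phosphate and full inhibition by luteolin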
DNA Pol III inh: DNA polymerase III holoenzyme inhibition | reconstituted DNA polymerase III holoenzyme replication, biochemical | Potency, µM (top dose mostly 57.1 µM), inactives show at the highest dose activity change, negative = inhibition | 71,000 compounds, 0.25% hits | AID 603
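Reconstituted *E. coli* holoenzyme (0.35 nM Pol III, 1 nM beta, 154 nM SSB, 2 nM primase) was preincubated with compound for 15 min at RT. Synthesis on 1.4 nM ssM13Gori ran 35 min, then was stopped with PicoGreen/EDTA and read as dsDNA fluorescence.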
The depositor's hits bear a star; i = inactive; ? = inconclusive; . = no result shown; [ ] = remark or other dose. An excerpt weighted towards active compounds, which were near 6% of everything screened. Unless noted, calls come from the whole dose curve; as a rule, active = well fitted curve in the direction sought with a large enough effect; inconclusive = small, poorly fitted or top-dose-only effect, or another doubt; inactive = no such curve, though single readings can be large; an effect the other way counts as inactive or inconclusive. Unless noted, % is set by controls: 0 for no effect and ±100 for the full control effect; potency is the fitted concentration of half-maximal effect.

SMILES | 15-hLO inh | Tau filament bind | ERK AVP inh | FLuc inh | PK Bst | DNA Pol III inh
COc1ccc2nc(NCc3ccccc3)[nH]c2c1 | -1% | 15% | -1% | 16µM* | . | -7%
CCOc1ccc2nc(N3CCCCCC3)sc2c1 | 1% | 7% | 3% | 13µM* | i | 2%
CC12C=C(/C=C/c3ccc(F)cc3)C(C)(C1)C(c1ccc(F)cc1)CC2=O (configuration not stated) | -2%[11.4 µM] | . | 23%[11.5 µM] | . | . | .
CCOC(=O)C1CCN(C(=O)Nc2ccc3nc(-c4ccco4)c(-c4ccco4)nc3c2)CC1 | 5µM* | 0.79µM* | 25µM* | -27% | . | 13µM*
C[C@@H](c1ccccc1)N1C(=O)[C@H]2[C@@H]3[C@H](O)C=CC(=O)[C@H]3CC[C@H]2C1=O | -2%[11.4 µM] | . | 29%[11.5 µM] | 1%[11.4 µM] | . | .
COC(=O)CSc1nc(N)c2c3c(sc2n1)CCCC3 | . | . | . | 13µM* | ? | .
CCCC(=O)N1CCN(c2ccc(NC(=O)c3cc4ccccc4o3)cc2Cl)CC1 | -24% | 33% | 7.9µM* | -10% | >57 | -7%
CC(=O)Oc1cc(OC(C)=O)c2c(=O)cc(-c3ccc(OC(C)=O)c(OC(C)=O)c3)oc2c1 | -14%[25.6 µM] | ? | ? | -9%[11.4 µM] | . | -11%
CCOC(=O)Cc1csc(NC(=O)c2ccc(C)o2)n1 | -10% | 1% | -22% | -4% | >57 | -3%
C=C1C(=O)O[C@H]2C[C@@]3(C)CCCC(=C)[C@@H]3C[C@H]12 | . | -10% | . | -7%[11.4 µM] | . | -1%
Cc1cc(C)n2nc3nc(N4CCCCC4)nc(-c4ccco4)c3c2n1 | 16µM* | 20µM* | 33% | 0% | >57 | -19%
Cn1c(C(=O)N2CCCC(C(=O)NCCc3ccccc3)C2)cc2sccc21 (configuration not stated) | -3% | -13% | ? | 1% | >57 | -3%
c1csc(-c2nn3c(C4COc5ccccc5O4)nnc3s2)c1 (configuration not stated) | ? | 2% | ? | 0% | >57 | -3%
Cc1cccc(NC(=O)c2cnc3sccn3c2=O)c1 | -7% | -10% | . | 10µM* | . | -5%
CCN(CC)CCn1c(-c2ccccc2)nc2c(NCCO)nc(C)nc21 | 0% | 12% | -2% | . | . | -3%
Cc1c(C(=O)OC2CCCCC2)[nH]c2c1C(=O)CC(C)(C)C2 | -2% | 11% | 6% | 1% | >57 | -5%
C[Si](C)(C)Cl | -10% | 12% | 19% | . | . | -3%
CN1CCN(CCCN2c3ccccc3Sc3ccc(Cl)cc32)CC1 | ? | ? | ? | 0%[25.5 µM] | >26 | 0%[25.6 µM]
COc1ccc(C(c2nnnn2Cc2ccc(F)cc2)N2CCN(c3ccc(OC)cc3)CC2)cc1 (configuration not stated) | -11% | 10µM* | -22% | 0% | >57 | 8%
COc1ccc(NC(=O)Nc2ccc3c(c2)N(C)C(=O)CS3)cc1OC | -24% | 20µM* | 25µM* | ? | . | -5%
COc1ccc2c(c1OC)C(Cc1ccccc1)N1CCc3cc4c(cc3C1=C2)OCO4 (configuration not stated) | ? | . | 6.3µM* | . | . | .
Nc1c(-c2ccc(Cl)cc2)nnn1-c1ccccc1 | -4% | -3% | 8% | 10µM* | . | -4%
COc1ccc(-n2c(=O)c(-c3ccc(Cl)cc3)nc3cnc(N(C)C)nc32)cc1 | -19% | 427% | 10% | -1%[11.4 µM] | . | -3%
Cn1c2c(c3ccccc31)CC/C2=N\O | 25µM* | 4% | ? | -4% | . | -4%
O=C1CCCC/C1=C\Nc1ccc(Cl)cn1 | -16% | 5% | 6% | -7% | >57 | 0%
SMILES | 15-hLO inh | Tau filament bind | ERK AVP inh | FLuc inh | PK Bst | DNA Pol III inh
N#C/C(=C\c1c(N2CCC(C(N)=O)CC2)nc2ccccn2c1=O)S(=O)(=O)c1ccccc1 | . | . | . | 2%[25.5 µM] | >26 | .
Cc1ccc2c(c1C)NC(C(=O)O)C1CC=CC21 (configuration not stated) | ? | 3.2µM* | -28% | 1% | >57 | 25µM*
Cc1csc(NC(=O)CSCC(=O)Nc2ccccc2)n1 | -16% | -10% | 32µM* | -2% | >57 | -6%
Cc1ccc(CSc2nnc(-c3cccs3)n2C)cc1 | 3% | 15% | 0% | -2% | >57 | -5%
CCOc1ccc(NC(=O)c2ccc(N)cc2)cc1 | 7% | -2% | . | 13µM* | . | -3%
O=C(c1cnccn1)N1CCC2(CCCN(C(c3ccccc3)c3ccccc3)C2)CC1 | -1% | -1% | 40µM* | 0%[11.4 µM] | . | 2%
COc1cc(S(=O)(=O)NC2CCCCC2)ccc1Cl | ? | 16µM* | -3% | 3% | >57 | -1%
CC#C[C@]1(O)CC[C@H]2[C@@H]3CCC4=CC(=O)CCC4=C3[C@H](c3ccc(N(C)C)cc3)C[C@@]21C | 10µM* | 32µM* | 13µM* | 0% | . | -4%
Nc1ccccc1C(=O)C[C@@H](N)C(=O)O | . | 40µM* | . | 1%[11.4 µM] | . | 3%
COc1ccc2c(c1)c1nnc(SCC(=O)N3C(C)CCCC3C)nc1n2C (configuration not stated) | 1% | 13µM* | ? | -1% | . | -6%
O=C1C(Cl)=C(N2CCCCC2)C(=O)N1c1ccccc1 | 16µM* | -4% | 3% | -2% | . | -2%
Cc1cccc(-n2c(SCc3cc(=O)n4ccsc4n3)nc3ccccc32)c1 | 13µM* | 6% | -12% | -6% | >57 | -6%
